Test results taken from PubChem BioAssay AID1063 (University of Pittsburgh Molecular Library Screening Center, 2008).
The whole screen tested about 200,000 compounds, of which about 18,000 (9%) were called active. No stated cut-off is given here; in the data, active means inhibition above about 50%; inactive means the rest. The full list was thinned out, with actives kept by preference.

Assay: Leishmania major promastigote growth inhibition, primary screen (AID 1063);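 further: promastigotes grown with compound for 44 hours at 28 °C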
Conditions: Leishmania major promastigotes, resazurin fluorescence viability; at 10 µM; hits give high values

Structure (SMILES)	inhibition
O=C(O)CCC(=O)Nc1nc2ccc([N+](=O)[O-])cc2s1	-7.18% (inactive)
CC(=O)NC(Cc1ccccc1)C(=O)NC1CCN(c2ncccc2[N+](=O)[O-])CC1 (centres undefined)	57.3% (active)
COc1ccc(-c2onc(C)c2-c2ccc3c(c2)OCCO3)c(O)c1	72.5% (active)
C/C(N)=C(/C#N)C(=O)COC(=O)c1cc(-c2ccc(C)cc2)nc2ccccc12	18.1% (inactive)
O=C(NCC(O)c1ccc([N+](=O)[O-])cc1)C1CCCCC1 (centres undefined)	-8.78% (inactive)
CNc1[nH]ncc1[N+](=O)[O-]	-7.01% (inactive)
c1ccc(-c2ccccc2OCCN2CCCCC2)cc1	8.2% (inactive)
COc1cc(C(=O)Nc2cc(C(F)(F)F)ccc2-n2cncn2)cc(OC)c1OC	15.4% (inactive)
CCC(=O)NC(=S)Nc1ccc(NC(=O)c2ccco2)c(Cl)c1	-3.46% (inactive)
Cc1ccc(N=Cc2c(O)cc(C)oc2=O)c(C)c1	-1.99% (inactive)
CC(C)(C)NC(=O)C(=O)NCc1ccncc1	77.7% (active)
COc1ccc(C(=O)CN(C(=O)c2ccc(Cl)cc2)N2C(=O)c3ccccc3C2=O)cc1	-4.51% (inactive)
COc1ccc(-c2nc(CN3CCN(c4ncccn4)CC3)c(C)o2)cc1C	30.8% (inactive)
Cc1cccc(NC(=S)NCCN(C2CCCCC2)C2CCCC2)c1	37.4% (inactive)
Cc1ccc(CNC(=O)CC2Sc3ccccc3NC2=O)cc1 (centres undefined)	-7.06% (inactive)
COc1ccc(C2SCCN2S(=O)(=O)c2ccccc2)cc1OC (centres undefined)	22.3% (inactive)
O=C(CN1CCCCCC1)NCCN1C(=O)S/C(=C\c2ccccc2Cl)C1=O	1.89% (inactive)
COc1ccc(/C=C/CN2CCN(Cc3ccc(C)cc3)C(CCO)C2)cc1 (centres undefined)	67.4% (active)
COc1ccc(CCNC(=O)CC2SC(=Nc3cc(C)cc(C)c3)NC2=O)cc1OC (centres undefined)	1.72% (inactive)
Cc1ccc(OCCCC(=O)N2CCOCC2)c(C)c1	-2.9% (inactive)
Nc1nc2n(n1)C(c1ccco1)CC(c1ccc(Cl)c(Cl)c1)N2 (centres undefined)	-1.56% (inactive)
Cc1cccc(N(CC(O)CN(C)C)S(=O)(=O)c2ccccc2)c1 (centres undefined)	95.9% (active)
Cc1cccc(C(=O)OCC(=O)NCC(C)C)c1O	-1.6% (inactive)
CC(=O)NC(Cc1ccc(F)c(F)c1)C(=O)NC1CCN(C(=O)c2ccc(C)cc2)CC1 (centres undefined)	-6.89% (inactive)

Structure (SMILES)	inhibition
CCOc1cc(NC(=O)CCl)c(OCC)cc1NC(C)=O	5.77% (inactive)
CCN(CCCNC(=O)CSc1cc(=O)n(C)c2cc(Cl)ccc12)Cc1ccccc1	20.1% (inactive)
OCCC1CN(Cc2cccc(OC3CCCC3)c2)CCN1Cc1ccsc1 (centres undefined)	80.5% (active)
Cc1ccccc1-c1nc(C#N)c(NCc2ccco2)o1	-3.77% (inactive)
Cc1cccc(CSc2nc3c(c(=O)n2C)SCC3)c1	7.35% (inactive)
O=C(CC1SC(=Nc2ccccc2F)N(CCN2CCOCC2)C1=O)Nc1ccc(F)cc1F (centres undefined)	50.8% (active)
O=C(NCCc1c[nH]c2ccccc12)c1cc2ccccc2oc1=O	1.33% (inactive)
CC(=C1C(=O)c2ccccc2C1=O)N1CCN(c2ccccn2)CC1	-2.16% (inactive)
CCCn1c(=NC(C)=O)c(C(=O)OCC)cc2c(=O)n3ccccc3nc21	7.11% (inactive)
O=C(C1CCN(C2CCN(Cc3cccc4c3OCO4)CC2)CC1)N1CCOCC1	76.2% (active)
CCc1ccccc1N(CC(=O)NCCSCc1ccco1)S(C)(=O)=O	-4.33% (inactive)
CC(C)NC(=S)NN=C1CCCCCCCCCCC1	18.9% (inactive)
CCCCCC(=O)Nc1ccc(C(=O)N/N=C/c2ccc([N+](=O)[O-])cc2)cc1	34.7% (inactive)
CC[N+]1(CC)CC2=Cc3ccccc3CC2C1 (centres undefined)	-4.49% (inactive)
CCCNC(=O)c1c(Cl)cnn1-c1ccc(C)cc1	6.12% (inactive)
Cc1ccc(-n2[nH]c(C)c(/C=N/N3C(=O)c4cccc5cccc(c45)C3=O)c2=O)cc1	-6.15% (inactive)
CC1=NCCN1S(=O)(=O)c1cccc([N+](=O)[O-])c1	0.00784% (inactive)
CCO[C@H]1OC(C(=O)Nc2ccccc2)=C[C@@H](C2CC2)[C@@H]1CCCO	1.1% (inactive)
COc1cc(C2C(C(=O)Nc3ccccc3OC)=C(C)Nc3ncnn32)ccc1O (centres undefined)	-3.99% (inactive)
CCCc1[nH]nc2c1C(c1ccc(OC(=O)c3ccco3)cc1)C(C#N)=C(N)O2 (centres undefined)	15.8% (inactive)
COc1ccc(CNc2c(CO)cnc3c2cnn3C)cc1	-4.57% (inactive)
CCN1CCC2(CCN(Cc3cn[nH]c3-c3ccc(OC)c(F)c3)C2)C1 (centres undefined)	1.79% (inactive)
CC1COc2ccccc2N1S(=O)(=O)c1ccccc1 (centres undefined)	15.8% (inactive)
Cc1cc(C(=O)OC(C)C(=O)Nc2cccc(S(=O)(=O)N3CCOCC3)c2)c(C)o1 (centres undefined)	99.7% (active)

Structure (SMILES)	inhibition
CCOc1cc(N2CCOCC2)c(OCC)cc1NC(=O)COc1cccc2cccnc12	100% (active)
O=C(CSc1nc2ccc([N+](=O)[O-])cc2[nH]1)c1ccc(Cl)cc1	-1.01% (inactive)
Fc1ccccc1Cn1cnc(NC(=S)NCCc2ccccc2)n1	-2.69% (inactive)
CCOC(=O)CSc1nc2c(c(=O)n(C)c(=O)n2C)n1Cc1ccccc1F	-9.26% (inactive)
O=C(CSc1ccc([N+](=O)[O-])cn1)Nc1ccc(N2CCOCC2)cc1	-2.33% (inactive)
CC1CCN(c2ccc([N+](=O)[O-])cc2C(N)=O)CC1	-3.26% (inactive)
C=CCC(C(=O)c1ccccc1)[N+](C)(C)CC=C (centres undefined)	-3.06% (inactive)
Cc1cccc(N2CCN(C(c3ccc(N(C)C)cc3)c3nnnn3C(C)(C)C)CC2)c1C (centres undefined)	11.3% (inactive)
O=C(/C=C/c1cccs1)c1cc(Cl)ccc1OC(=O)N1CCOCC1	100% (active)
C=CCN1C(=O)C(O)(CC(=O)c2ccccn2)c2ccccc21 (centres undefined)	3.64% (inactive)
Cc1ccc2c(Cl)c(C(=O)Nc3nn[nH]n3)sc2c1	12.8% (inactive)
COc1ccc(CN2CCCC(CNC(=O)c3ccc(F)cc3)C2)cc1OC (centres undefined)	14.8% (inactive)
CCOC(=O)c1c(NC(=O)C2CCN(S(=O)(=O)c3ccc(Cl)cc3)CC2)sc2c1CCCC2	6.41% (inactive)
NC(=O)c1ccccc1N(Cc1ccccc1)S(=O)(=O)c1ccccc1	2.81% (inactive)
CCOC(=O)C1=C(c2ccc(OC)cc2)C(=O)c2ccccc2C1=O	101% (active)
N#CC1=C(SCc2ccccc2)NC(=O)C(C#N)C12CCCC2 (centres undefined)	-9.59% (inactive)
COc1ccc(C(=O)NC(=S)Nc2ccc(N3CCCC3)cc2)cc1OC	26.5% (inactive)
CCOc1ccc(Br)cc1CSC(=N)N	33.2% (inactive)
O=C(COC(=O)c1ccc(O)cc1)Nc1nccs1	3.69% (inactive)
COc1ccccc1NC(=O)CSc1nnc(-c2ccoc2C)n1CCc1ccccc1	76.2% (active)
CN(C)CCN=c1cc(-c2ccccc2)oc2ccc(Cl)cc12	63% (active)
Cc1ccc2nc(Nc3ncc4c(n3)CC(C)(C)CC4=O)nc(C)c2c1	9.71% (inactive)
COC(C(=O)NCc1ccccc1C)c1ccccc1 (centres undefined)	-3.9% (inactive)
NC(N)=N/N=C/c1ccc(OCc2ccc(Cl)cc2Cl)cc1	101% (active)

Structure (SMILES)	inhibition
Cc1ccc(CN(Cc2cccnc2)C(=S)Nc2cc(Cl)ccc2C)cc1	93.8% (active)
CCN(CC)C(=O)CN(c1cccc([N+](=O)[O-])c1)S(=O)(=O)c1ccccc1	-3.8% (inactive)
CCOc1cc(/C=N/O)ccc1OCc1ccccc1F	-1.85% (inactive)
CCCCc1nc2ccccc2c(NC(=O)CN2CCN(C)CC2)c1CCC	32.8% (inactive)
CSc1ccc(CNCCN2CCOCC2)cc1	67.6% (active)
Cc1nn(CC#N)c(=O)n1N(C)c1ncc(C(F)(F)F)cc1Cl	-6.01% (inactive)
CCN1CN(Cc2ccccc2)CNC1=S	-5.52% (inactive)
O=C(Nc1ccccc1C(=O)N1CCOCC1)c1ccc(Cl)cc1	1.24% (inactive)
COCc1c(N)c(C)nc(Cl)c1C#N	3.91% (inactive)
CCn1nc(C)c(CN2CCN(Cc3ccc(OC)c(C)c3C)C(CCO)C2)c1C (centres undefined)	5.83% (inactive)
Cc1nc2ccccc2c(C)c1C(=O)c1ccc(F)cc1	-3.66% (inactive)
N#CC1=C(SCc2ccc(C#N)cc2)N=C(N)C(c2nc(-c3ccccc3)cs2)C12CCCCC2 (centres undefined)	98% (active)
CCOC(=O)c1csc(NC(=O)c2ccc(S(=O)(=O)N3CCCC3)cc2)n1	0.83% (inactive)
COc1cc2c(cc1OC)C(C(C)C)=NC(C)(C)C2	-1.29% (inactive)
Cc1ccc(-c2cn(S(=O)(=O)c3cccc([N+](=O)[O-])c3)nc2N)cc1	3.16% (inactive)
CCOC(=O)c1sc(C)c2c1NC(C)(c1cccc3ccccc13)NC2=O (centres undefined)	97.3% (active)
O=C1c2cccnc2C(Nc2ccc(S(=O)(=O)N3CCCCCC3)cc2)N1Cc1ccccc1 (centres undefined)	54.9% (active)
COc1cc2c(cc1OC)C(Nc1ccc(S(N)(=O)=O)cc1)=NC(C)(C)C2	-2.7% (inactive)
COc1ccc(C2Nc3ccccc3C(=O)N2c2ccc(Cl)cc2)cc1Cn1cc([N+](=O)[O-])cn1 (centres undefined)	53.1% (active)
CCOC(=O)C1=C(CN2CCCCCC2)NC(=O)NC1c1cccc([N+](=O)[O-])c1 (centres undefined)	10.7% (inactive)
Cc1ccc(S(=O)(=O)N(C)c2ccc(OCC(=O)NC3=NCCS3)cc2)cc1	1.37% (inactive)
CN(C)NC(=O)C(NC(=O)c1ccc(N)cc1)C12CC3CC(CC(C3)C1)C2 (centres undefined)	3.34% (inactive)
